# Experimental data taken from PubChem BioAssay AID1345085 (National Center for Advancing Translational Sciences (NCATS), 2018).
# Records with an inconclusive call do not appear. The source made the active and inactive calls. Calls come from the whole dose curve; as a rule, active = well fitted cell-killing curve with a large enough effect; inconclusive = small, poorly fitted or top-dose-only effect, or effect the other way; inactive = no such curve, though single readings can be large or run the other way.
# System: HeLa
# Assay: Confirmatory qHTS for gynecologic anti-cancer compounds from libraries of approved drugs and bioactive compounds; note: nearly all actives have a fitted effect of over 55% in size
# Settings: gynecologic cancer cell panel viability, ATPlite luminescence, 48 h; series mostly up to 57.6 µM
# Outline: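 Cells (1,000/well) were plated, left 16 h at 37 C/5% CO2, then given compound at 11 concentrations (1:3) from 57.5 uM to 0.977 nM for 48 h. ATPlite luminescence after 15 min at room temperature gave IC50 values.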
# % is set by controls: 0 for no effect and ±100 for the full control effect; potency is the fitted concentration of half-maximal effect.
Structure (SMILES),Potency,"activity change, negative = viability loss"
OCCNC1CCCc2c1[nH]c1ccc(-c3ccccc3)cc21 (configuration not stated),1.93 µM (active),–
COCCOc1nc(-c2ccc(Cl)c(Cl)c2)n(-c2ccc(NC(=O)CCl)cc2)n1,24.3 µM (active),–
O=C(c1ccc(F)c(F)c1Nc1ccc(I)cc1F)N1CC(O)([C@@H]2CCCCN2)C1,21.7 µM (active),–
Cc1cnc(Nc2cccc(CN3CCOCC3)c2)nc1Nc1cccc(S(=O)(=O)NC(C)(C)C)c1,1.72 µM (active),–
Cc1cnc(CNC(=O)c2c(=O)c3ccc(N4CCCN(C)CC4)nc3n3c2sc2ccccc23)cn1,–,-3.33% [at 10.7 µM] (inactive)
CNC(=O)c1nn(C)c2c1C(C)(C)Cc1cnc(Nc3ccc(N4CCN(C)CC4)cc3)nc1-2,1.53 µM (active),–
CCCc1nn(C)c2c(=O)[nH]c(-c3cc(S(=O)(=O)N4CCN(C)CC4)ccc3OCC)nc12,inactive,–
O=C(/C=C/c1cccc(S(=O)(=O)Nc2ccccc2)c1)NO,5.3 µM (active),–
CN1CCN(Cc2ccc(NC(=O)Nc3ccc(Oc4cc(NC(=O)C5CC5)ncn4)cc3)cc2C(F)(F)F)CC1,0.306 µM (active),–
NC(=O)c1cnc(-c2ccc(C3(N)CCC3)cc2)c(-c2ccccc2)c1,30.6 µM (active),–
COc1cc(Nc2ncc3c(n2)-c2ccc(Cl)cc2C(c2c(F)cccc2OC)=NC3)ccc1C(=O)O,0.685 µM (active),–
CC[C@H](Nc1ncnc2nc[nH]c12)c1nc2cccc(F)c2c(=O)n1-c1ccccc1,–,0.732% [at 10.7 µM] (inactive)
Cn1cnc2c(F)c(Nc3ccc(Br)cc3Cl)c(C(=O)NOCCO)cc21,inactive,–
CCCCN(CCCC)CC(O)c1cc(Cl)cc2c1-c1ccc(Cl)cc1/C2=C/c1ccc(Cl)cc1 (configuration not stated),inactive,–
CNC1CCC(N(Cc2cccc(-c3ccncc3)c2)C(=O)c2sc3ccccc3c2Cl)CC1 (configuration not stated),27.3 µM (active),–
COC(C(=O)N1Cc2[nH]nc(NC(=O)c3ccc(N4CCN(C)CC4)cc3)c2C1)c1ccccc1 (configuration not stated),0.243 µM (active),–
CCS(=O)(=O)c1cccc(-c2cc(C(=O)NC3CCN(C)CC3)c(C)c3[nH]c4ncc(C)cc4c23)c1,0.476 µM (active),–
CN1C(=O)C(Cc2c[nH]c3ccccc23)NC1=S (configuration not stated),inactive,–
COc1cc2nccc(Oc3ccc(NC(=O)C4(C(=O)Nc5ccc(F)cc5)CC4)cc3)c2cc1OC,13.7 µM (active),–

Structure (SMILES),Potency,"activity change, negative = viability loss"
CC(=O)OC12COC1CC(O)C1(C)C(=O)C(O)C3=C(C)C(OC(=O)C(O)C(NC(=O)OC(C)(C)C)c4ccccc4)CC(O)(C(OC(=O)c4ccccc4)C21)C3(C)C (configuration not stated),0.0097 µM (active),–
C[C@@]1(C(=O)Nc2ccc(F)nc2)CCCN1c1nc(Nc2cc(C3CC3)[nH]n2)c2cccn2n1,0.968 µM (active),–
CC(=O)NCC(=O)N1C2CCC1c1cc(Nc3ncc(C(F)(F)F)c(NC4CCC4)n3)ccc12 (configuration not stated),1.09 µM (active),–
CN(Cc1cnc2nc(N)nc(N)c2n1)c1ccc(C(=O)N[C@@H](CCC(=O)O)C(=O)O)cc1,inactive,–
CC(=O)c1cnc2ccc(-c3cc(Cl)c(O)c(Cl)c3)nc2c1NC1CCC(CN(C)C)CC1 (configuration not stated),0.0993 µM (active),–
Cc1nc(N)ncc1-c1nc(N2CCOCC2)c2sc(C(C)(C)O)cc2n1,1.72 µM (active),–
CN(C)C/C=C/C(=O)Nc1cc2c(Nc3ccc(F)c(Cl)c3)ncnc2cc1OC1CCOC1 (configuration not stated),24.3 µM (active),–
Cc1nc(NC(=O)N2CCCC2C(N)=O)sc1-c1ccnc(C(C)(C)C(F)(F)F)c1 (configuration not stated),19.3 µM (active),–
Cc1nc(N)nc(N)c1-c1ccc(Cl)c(Cl)c1,3.06 µM (active),–
Cc1cc(Nc2nc(N[C@@H](C)c3ncc(F)cn3)ncc2Cl)n[nH]1,0.968 µM (active),–
CC(=O)O[C@H]1C(=O)[C@@]2(C)[C@H]([C@H](OC(=O)c3ccccc3)[C@]3(O)C[C@H](OC(=O)[C@H](O)[C@@H](NC(=O)c4ccccc4)c4ccccc4)C(C)=C1C3(C)C)[C@]1(OC(C)=O)CO[C@@H]1C[C@@H]2O,0.0163 µM (active),–
CC(C)c1nn(-c2c(Cl)cccc2Cl)c2nc(Cc3ccc(OCCO)cc3)[nH]c(=O)c12,0.122 µM (active),–
CN1CCN(c2ccc(OC(F)(F)F)c(Nc3ncc4c(n3)-c3c(c(C(N)=O)nn3CCO)CC4)c2)CC1,0.0611 µM (active),–
Cc1ccc(C(=O)Nc2ccc(Oc3cc4cnn(C)c4cc3-c3cn[nH]c3)c(F)c2)c(=O)n1-c1ccc(F)cc1,8.63 µM (active),–
Cc1c(NC(=O)OCC2COCCN2)cn2ncnc(Nc3ccc4c(cnn4Cc4cccc(F)c4)c3)c12 (configuration not stated),34.3 µM (active),–
CCN[C@H]1C[C@H](C)S(=O)(=O)c2sc(S(N)(=O)=O)cc21,inactive,–
O=c1[nH]c(=O)n([C@H]2C[C@H](O)[C@@H](CO)O2)cc1F,2.43 µM (active),–
S=c1nc[nH]c2nc[nH]c12,3.43 µM (active),–
